Measured values taken from PMC7862700, “An all-to-all approach to the identification of sequence-specific readers for epigenetic DNA modifications on cytosine”.

Tests used:
Experiment in all cases: DAPPL (digital affinity profiling via proximity ligation, sequencing); 10 mM Tris-HCl pH 7.5, 50 mM NaCl, 1 mM DTT, 4% glycerol, room temperature, 30 min; GST-TFs on glutathione beads, 16-mer random dsDNA library, 0.1% formaldehyde crosslink after washing; high values mean tight binding
[1] = target: T1, FLI1 (Homo sapiens, UniProt Q01543 1-452); details: protein: recombinant; tags: N-terminal GST; dsDNA, one strand shown
T1 sequence: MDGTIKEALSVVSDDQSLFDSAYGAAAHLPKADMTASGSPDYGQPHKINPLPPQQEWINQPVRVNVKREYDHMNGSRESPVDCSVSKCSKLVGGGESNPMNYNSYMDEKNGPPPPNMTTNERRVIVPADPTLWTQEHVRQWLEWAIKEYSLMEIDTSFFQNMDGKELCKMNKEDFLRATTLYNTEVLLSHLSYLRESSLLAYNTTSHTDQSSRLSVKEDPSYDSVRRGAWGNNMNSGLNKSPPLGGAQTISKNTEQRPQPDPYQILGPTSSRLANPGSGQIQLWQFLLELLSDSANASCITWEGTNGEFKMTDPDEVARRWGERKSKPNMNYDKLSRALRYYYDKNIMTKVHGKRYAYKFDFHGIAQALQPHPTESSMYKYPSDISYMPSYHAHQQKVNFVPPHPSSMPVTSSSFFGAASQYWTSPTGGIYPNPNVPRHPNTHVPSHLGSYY
In short: (§1)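 Pools were built from human transcription factors expressed in yeast as GST fusions, captured on glutathione beads and DNA-barcoded, along with a tag-only sample. Incubation with 200 nmole of a 16-mer random double-stranded DNA library lasted 30 min at room temperature in Tris/NaCl/DTT/glycerol buffer, and was followed by washing, 0.1% formaldehyde crosslinking, proximity ligation, PCR amplification and Illumina NextSeq500 sequencing. Binding signal is the quotient of each hexamer's read frequency for a factor and its frequency for the tag-only sample.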

[2] = target: T2, ELK1 (Homo sapiens, UniProt P19419 1-428); details: protein: recombinant; tags: N-terminal GST; dsDNA, one strand shown
T2 sequence: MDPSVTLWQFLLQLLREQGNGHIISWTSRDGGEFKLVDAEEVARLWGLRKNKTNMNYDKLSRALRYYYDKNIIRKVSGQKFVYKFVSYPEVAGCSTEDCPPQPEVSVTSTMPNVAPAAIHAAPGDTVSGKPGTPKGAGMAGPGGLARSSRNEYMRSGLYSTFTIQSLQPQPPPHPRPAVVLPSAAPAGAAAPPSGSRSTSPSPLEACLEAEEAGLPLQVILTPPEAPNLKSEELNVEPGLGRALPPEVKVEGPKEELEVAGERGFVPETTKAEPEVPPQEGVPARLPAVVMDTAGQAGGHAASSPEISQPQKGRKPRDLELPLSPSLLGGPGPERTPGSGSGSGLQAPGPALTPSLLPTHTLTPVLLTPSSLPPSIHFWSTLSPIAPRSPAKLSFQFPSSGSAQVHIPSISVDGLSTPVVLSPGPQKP
In short: as §1

[3] = target: T3, GABPA (Homo sapiens, UniProt Q06546 1-454); details: protein: recombinant; tags: N-terminal GST; dsDNA, one strand shown
T3 sequence: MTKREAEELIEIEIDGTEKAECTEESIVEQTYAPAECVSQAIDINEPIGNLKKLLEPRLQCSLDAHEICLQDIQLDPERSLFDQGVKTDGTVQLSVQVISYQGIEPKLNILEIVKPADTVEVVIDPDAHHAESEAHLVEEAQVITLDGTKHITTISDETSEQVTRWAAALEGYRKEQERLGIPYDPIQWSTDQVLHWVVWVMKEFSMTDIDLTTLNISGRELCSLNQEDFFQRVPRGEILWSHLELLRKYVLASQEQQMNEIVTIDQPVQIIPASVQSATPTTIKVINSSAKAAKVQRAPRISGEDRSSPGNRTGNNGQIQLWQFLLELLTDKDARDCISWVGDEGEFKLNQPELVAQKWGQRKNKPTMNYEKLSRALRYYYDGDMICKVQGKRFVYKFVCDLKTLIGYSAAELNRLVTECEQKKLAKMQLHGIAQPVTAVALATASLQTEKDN
In short: as §1

[4] = target: T4, ERG (Homo sapiens, UniProt P11308 1-479); details: protein: recombinant; tags: N-terminal GST; dsDNA, one strand shown
T4 sequence: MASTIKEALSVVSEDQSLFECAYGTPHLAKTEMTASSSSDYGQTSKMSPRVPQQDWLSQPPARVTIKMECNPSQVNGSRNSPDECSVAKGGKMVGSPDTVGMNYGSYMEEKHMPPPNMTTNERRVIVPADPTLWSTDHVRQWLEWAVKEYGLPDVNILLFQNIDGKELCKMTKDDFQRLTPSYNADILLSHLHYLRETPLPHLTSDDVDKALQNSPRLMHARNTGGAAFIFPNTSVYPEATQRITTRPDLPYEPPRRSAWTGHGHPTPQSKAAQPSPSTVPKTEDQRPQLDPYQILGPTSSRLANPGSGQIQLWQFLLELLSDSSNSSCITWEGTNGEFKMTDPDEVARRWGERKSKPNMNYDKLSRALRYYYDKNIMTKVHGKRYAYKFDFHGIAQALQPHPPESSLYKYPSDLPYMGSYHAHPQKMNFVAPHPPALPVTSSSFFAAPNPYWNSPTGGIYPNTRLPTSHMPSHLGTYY
In short: as §1

[5] = target: ELF1 (Homo sapiens, UniProt P32519 1-619); details: protein: recombinant; tags: N-terminal GST; dsDNA, one strand shown
Chain of ELF1 (P32519 whole entry): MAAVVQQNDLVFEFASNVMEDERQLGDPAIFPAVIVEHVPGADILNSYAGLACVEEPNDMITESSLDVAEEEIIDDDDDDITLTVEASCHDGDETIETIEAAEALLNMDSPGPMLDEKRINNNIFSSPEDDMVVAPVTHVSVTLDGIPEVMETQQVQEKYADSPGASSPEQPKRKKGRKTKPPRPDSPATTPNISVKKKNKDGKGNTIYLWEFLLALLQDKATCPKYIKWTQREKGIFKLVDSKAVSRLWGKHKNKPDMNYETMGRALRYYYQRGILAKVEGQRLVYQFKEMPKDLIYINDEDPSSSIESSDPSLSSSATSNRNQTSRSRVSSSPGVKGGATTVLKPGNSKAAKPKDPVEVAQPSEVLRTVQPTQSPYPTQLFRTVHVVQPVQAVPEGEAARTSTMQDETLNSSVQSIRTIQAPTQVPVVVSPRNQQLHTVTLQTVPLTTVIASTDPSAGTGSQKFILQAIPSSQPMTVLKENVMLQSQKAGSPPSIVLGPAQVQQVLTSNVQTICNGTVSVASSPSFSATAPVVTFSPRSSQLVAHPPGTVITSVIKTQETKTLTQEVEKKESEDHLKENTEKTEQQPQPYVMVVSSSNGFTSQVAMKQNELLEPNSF
In short: as §1

[6] = target: T5, EHF (Homo sapiens, UniProt Q9NZC4 1-300); details: protein: recombinant; tags: N-terminal GST; dsDNA, one strand shown
T5 sequence: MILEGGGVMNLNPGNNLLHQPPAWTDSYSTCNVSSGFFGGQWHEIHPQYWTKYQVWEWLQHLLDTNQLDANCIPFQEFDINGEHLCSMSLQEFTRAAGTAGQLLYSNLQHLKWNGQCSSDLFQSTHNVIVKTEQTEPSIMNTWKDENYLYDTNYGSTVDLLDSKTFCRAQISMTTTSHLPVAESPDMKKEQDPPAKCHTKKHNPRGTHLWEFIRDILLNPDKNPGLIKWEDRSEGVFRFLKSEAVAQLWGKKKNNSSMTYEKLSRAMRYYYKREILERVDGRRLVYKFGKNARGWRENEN
In short: as §1

[7] = target: SPI1 (Homo sapiens, UniProt P17947 1-270); details: protein: recombinant; tags: N-terminal GST; dsDNA, one strand shown
In short: as §1

[8] = target: SPIB (Homo sapiens, UniProt Q01892 1-262); details: protein: recombinant; tags: N-terminal GST; dsDNA, one strand shown
Chain of SPIB (Q01892 whole entry): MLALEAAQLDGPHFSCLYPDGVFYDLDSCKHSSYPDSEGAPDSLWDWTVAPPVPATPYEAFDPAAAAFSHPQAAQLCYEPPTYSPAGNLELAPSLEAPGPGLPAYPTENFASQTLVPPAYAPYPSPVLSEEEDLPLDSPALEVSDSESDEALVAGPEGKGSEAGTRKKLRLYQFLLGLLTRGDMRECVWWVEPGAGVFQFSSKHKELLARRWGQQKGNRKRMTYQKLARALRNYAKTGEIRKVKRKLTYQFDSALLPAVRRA
In short: as §1

[9] = target: T6, ELK3 (Homo sapiens, UniProt P41970 1-407); details: protein: recombinant; tags: N-terminal GST; dsDNA, one strand shown
T6 sequence: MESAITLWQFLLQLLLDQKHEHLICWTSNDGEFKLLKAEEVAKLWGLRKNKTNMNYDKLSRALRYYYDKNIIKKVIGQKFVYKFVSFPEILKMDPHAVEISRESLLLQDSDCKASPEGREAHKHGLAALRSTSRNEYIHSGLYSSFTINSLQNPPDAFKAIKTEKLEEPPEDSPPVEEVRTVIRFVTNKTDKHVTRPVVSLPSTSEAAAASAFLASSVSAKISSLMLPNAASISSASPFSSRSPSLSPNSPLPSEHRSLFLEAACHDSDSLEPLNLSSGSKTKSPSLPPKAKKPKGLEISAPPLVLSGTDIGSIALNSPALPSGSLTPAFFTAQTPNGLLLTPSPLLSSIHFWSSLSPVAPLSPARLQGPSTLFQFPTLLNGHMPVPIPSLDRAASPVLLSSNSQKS
In short: as §1

[10] = target: T7, FEV (Homo sapiens, UniProt Q99581 1-238); details: protein: recombinant; tags: N-terminal GST; dsDNA, one strand shown
T7 sequence: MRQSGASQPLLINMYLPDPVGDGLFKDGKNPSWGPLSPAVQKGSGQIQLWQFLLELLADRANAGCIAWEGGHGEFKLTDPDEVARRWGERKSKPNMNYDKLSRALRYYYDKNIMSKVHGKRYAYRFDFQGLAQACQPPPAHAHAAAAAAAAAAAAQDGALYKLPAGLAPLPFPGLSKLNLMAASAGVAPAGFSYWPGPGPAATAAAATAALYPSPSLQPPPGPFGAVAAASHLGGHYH
In short: as §1

[11] = target: ETV5 (Homo sapiens, UniProt P41161 1-510); details: protein: recombinant; tags: N-terminal GST; dsDNA, one strand shown
Chain of ETV5 (P41161 whole entry): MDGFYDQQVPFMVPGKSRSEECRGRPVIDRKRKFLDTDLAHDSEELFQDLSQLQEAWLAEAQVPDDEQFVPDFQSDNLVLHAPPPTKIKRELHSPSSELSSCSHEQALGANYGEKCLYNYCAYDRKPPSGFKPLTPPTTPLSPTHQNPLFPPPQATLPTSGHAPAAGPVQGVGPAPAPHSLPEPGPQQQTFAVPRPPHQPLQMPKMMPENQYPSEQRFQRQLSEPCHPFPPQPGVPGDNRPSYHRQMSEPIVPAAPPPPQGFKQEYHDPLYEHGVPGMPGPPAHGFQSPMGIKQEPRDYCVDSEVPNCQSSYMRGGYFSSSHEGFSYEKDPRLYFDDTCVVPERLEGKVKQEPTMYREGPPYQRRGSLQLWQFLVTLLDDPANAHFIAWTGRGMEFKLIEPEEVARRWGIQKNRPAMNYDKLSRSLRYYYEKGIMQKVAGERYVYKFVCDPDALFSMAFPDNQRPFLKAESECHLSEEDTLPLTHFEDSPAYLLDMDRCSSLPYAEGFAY
In short: as §1

[12] = target: HSF1 (Homo sapiens, UniProt Q00613 1-529); details: protein: recombinant; tags: N-terminal GST; chain copies: 3; dsDNA, one strand shown
Chain of HSF1 (Q00613 whole entry): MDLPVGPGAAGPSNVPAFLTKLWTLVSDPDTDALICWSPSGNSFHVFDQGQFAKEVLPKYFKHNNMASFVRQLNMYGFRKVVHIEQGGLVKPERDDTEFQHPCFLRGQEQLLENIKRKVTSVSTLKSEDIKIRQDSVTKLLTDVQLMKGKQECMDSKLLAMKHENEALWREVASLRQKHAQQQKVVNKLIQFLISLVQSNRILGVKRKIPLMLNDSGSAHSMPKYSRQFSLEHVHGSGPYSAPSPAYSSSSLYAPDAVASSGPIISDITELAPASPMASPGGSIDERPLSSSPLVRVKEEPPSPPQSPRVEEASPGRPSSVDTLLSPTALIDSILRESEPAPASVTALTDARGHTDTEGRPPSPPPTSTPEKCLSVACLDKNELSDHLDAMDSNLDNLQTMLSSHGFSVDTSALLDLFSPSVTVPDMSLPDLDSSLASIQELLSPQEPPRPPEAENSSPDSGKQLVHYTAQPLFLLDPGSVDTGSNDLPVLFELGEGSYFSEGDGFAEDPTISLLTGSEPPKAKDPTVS
In short: as §1

[13] = target: T8, SPIC (Homo sapiens, UniProt Q8N5J4 1-248); details: protein: recombinant; tags: N-terminal GST; dsDNA, one strand shown
T8 sequence: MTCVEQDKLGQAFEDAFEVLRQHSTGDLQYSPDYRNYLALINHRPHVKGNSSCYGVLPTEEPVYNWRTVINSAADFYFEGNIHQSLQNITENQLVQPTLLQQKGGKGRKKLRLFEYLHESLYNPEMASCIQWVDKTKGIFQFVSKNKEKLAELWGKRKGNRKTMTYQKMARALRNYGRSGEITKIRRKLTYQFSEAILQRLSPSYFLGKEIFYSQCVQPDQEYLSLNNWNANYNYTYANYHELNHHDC
In short: as §1

[14] = target: ELF4 (Homo sapiens, UniProt Q99607 1-663); details: protein: recombinant; tags: N-terminal GST; dsDNA, one strand shown
Chain of ELF4 (Q99607 whole entry): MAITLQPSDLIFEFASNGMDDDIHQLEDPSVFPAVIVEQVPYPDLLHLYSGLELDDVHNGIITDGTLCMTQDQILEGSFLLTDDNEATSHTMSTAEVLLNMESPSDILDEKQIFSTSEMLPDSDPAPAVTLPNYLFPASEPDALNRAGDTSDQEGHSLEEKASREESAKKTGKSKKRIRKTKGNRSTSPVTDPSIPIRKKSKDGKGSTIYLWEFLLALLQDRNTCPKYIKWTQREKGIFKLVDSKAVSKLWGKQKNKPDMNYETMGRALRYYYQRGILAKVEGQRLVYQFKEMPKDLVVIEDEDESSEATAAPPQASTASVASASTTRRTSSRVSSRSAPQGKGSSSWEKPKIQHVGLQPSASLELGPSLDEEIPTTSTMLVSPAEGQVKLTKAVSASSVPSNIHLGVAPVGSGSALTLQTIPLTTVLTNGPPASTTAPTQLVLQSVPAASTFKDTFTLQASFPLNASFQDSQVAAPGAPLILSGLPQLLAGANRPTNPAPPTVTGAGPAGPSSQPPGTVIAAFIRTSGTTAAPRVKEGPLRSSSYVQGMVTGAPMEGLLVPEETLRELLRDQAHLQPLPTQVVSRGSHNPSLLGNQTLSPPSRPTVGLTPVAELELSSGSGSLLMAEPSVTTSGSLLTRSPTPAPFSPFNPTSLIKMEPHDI
In short: as §1

[15] = target: T9, ELK4 (Homo sapiens, UniProt P28324-2 1-405); details: protein: recombinant; tags: N-terminal GST; dsDNA, one strand shown
T9 sequence: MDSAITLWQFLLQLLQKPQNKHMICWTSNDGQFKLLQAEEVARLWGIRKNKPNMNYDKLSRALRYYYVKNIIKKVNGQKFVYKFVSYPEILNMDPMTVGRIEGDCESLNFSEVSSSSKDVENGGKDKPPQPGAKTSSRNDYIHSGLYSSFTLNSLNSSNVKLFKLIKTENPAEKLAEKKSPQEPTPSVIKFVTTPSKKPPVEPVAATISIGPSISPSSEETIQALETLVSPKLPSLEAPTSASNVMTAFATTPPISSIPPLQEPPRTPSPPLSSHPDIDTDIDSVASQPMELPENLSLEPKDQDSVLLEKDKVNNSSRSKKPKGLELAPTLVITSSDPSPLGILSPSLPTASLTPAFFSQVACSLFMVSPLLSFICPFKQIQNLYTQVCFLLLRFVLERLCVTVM
In short: as §1

[16] = target: T10, ETV2 (Homo sapiens, UniProt O00321 1-342); details: protein: recombinant; tags: N-terminal GST; dsDNA, one strand shown
T10 sequence: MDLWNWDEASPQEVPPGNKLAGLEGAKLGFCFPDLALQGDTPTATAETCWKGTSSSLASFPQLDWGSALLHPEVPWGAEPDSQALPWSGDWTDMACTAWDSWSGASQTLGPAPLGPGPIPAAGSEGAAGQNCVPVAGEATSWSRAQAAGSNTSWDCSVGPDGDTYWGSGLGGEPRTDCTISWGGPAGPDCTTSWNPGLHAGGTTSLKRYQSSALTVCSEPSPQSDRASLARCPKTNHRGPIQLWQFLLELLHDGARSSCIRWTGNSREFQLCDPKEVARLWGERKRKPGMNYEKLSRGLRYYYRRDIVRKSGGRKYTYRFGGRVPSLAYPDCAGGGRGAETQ
In short: as §1

[17] = target: T11, ELF3 (Homo sapiens, UniProt P78545 1-371); details: protein: recombinant; tags: N-terminal GST; dsDNA, one strand shown
T11 sequence: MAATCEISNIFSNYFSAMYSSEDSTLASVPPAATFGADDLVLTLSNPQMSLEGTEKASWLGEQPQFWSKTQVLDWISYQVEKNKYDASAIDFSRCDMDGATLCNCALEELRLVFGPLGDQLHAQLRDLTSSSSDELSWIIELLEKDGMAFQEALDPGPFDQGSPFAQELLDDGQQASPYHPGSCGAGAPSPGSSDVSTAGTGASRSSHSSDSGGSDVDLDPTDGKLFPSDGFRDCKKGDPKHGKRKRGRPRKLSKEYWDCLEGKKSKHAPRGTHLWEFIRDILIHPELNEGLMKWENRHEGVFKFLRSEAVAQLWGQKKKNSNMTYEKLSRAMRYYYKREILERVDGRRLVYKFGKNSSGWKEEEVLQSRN
In short: as §1

[18] = target: CRX (Homo sapiens, UniProt O43186 1-299); details: protein: recombinant; tags: N-terminal GST; dsDNA, one strand shown
Chain of CRX (O43186 whole entry): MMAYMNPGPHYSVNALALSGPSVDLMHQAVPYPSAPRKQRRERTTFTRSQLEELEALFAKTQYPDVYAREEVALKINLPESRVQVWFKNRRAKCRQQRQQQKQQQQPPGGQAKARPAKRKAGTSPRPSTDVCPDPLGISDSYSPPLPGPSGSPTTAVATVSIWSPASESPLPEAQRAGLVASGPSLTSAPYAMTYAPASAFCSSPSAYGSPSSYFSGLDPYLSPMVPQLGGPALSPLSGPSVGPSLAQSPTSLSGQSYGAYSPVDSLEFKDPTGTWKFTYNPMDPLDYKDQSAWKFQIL
In short: as §1

[19] = target: ETV1 (Homo sapiens, UniProt P50549 1-477); details: protein: recombinant; tags: N-terminal GST; dsDNA, one strand shown
Chain of ETV1 (P50549 whole entry): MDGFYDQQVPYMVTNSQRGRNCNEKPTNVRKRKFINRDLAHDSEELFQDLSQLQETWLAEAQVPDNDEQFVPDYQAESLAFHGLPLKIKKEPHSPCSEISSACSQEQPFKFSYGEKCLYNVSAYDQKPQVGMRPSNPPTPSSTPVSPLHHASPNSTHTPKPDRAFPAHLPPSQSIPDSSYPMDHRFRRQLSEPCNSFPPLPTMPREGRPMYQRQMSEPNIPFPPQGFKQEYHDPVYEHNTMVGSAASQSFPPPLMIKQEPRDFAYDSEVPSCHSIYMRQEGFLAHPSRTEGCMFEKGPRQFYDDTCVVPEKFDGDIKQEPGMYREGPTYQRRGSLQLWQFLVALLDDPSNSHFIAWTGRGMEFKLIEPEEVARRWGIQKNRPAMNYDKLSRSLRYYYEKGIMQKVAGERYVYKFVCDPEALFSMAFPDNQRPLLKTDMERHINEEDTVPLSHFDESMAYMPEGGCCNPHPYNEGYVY
In short: as §1

AATACG was tested, and the binding signal [1] was 1.11 fold enrichment (6-mer frequency, TF over GST control), the binding signal [2] was 1.19 fold enrichment (6-mer frequency, TF over GST control) and the binding signal [3] was 1.24 fold enrichment (6-mer frequency, TF over GST control). The binding signal [4] was 1.22 fold enrichment (6-mer frequency, TF over GST control), the binding signal [5] was 1.12 fold enrichment (6-mer frequency, TF over GST control) and the binding signal [6] was 1.18 fold enrichment (6-mer frequency, TF over GST control). For the same sequence, the binding signal [7] was 1.32 fold enrichment (6-mer frequency, TF over GST control), the binding signal [8] was 1.25 fold enrichment (6-mer frequency, TF over GST control) and the binding signal [9] was 1.26 fold enrichment (6-mer frequency, TF over GST control). For the same sequence, the binding signal [10] was 1.19 fold enrichment (6-mer frequency, TF over GST control), the binding signal [11] was 1.27 fold enrichment (6-mer frequency, TF over GST control) and the binding signal [12] was 1.26 fold enrichment (6-mer frequency, TF over GST control). For the same sequence, the binding signal [13] was 1.17 fold enrichment (6-mer frequency, TF over GST control), the binding signal [14] was 1.29 fold enrichment (6-mer frequency, TF over GST control) and the binding signal [15] was 1.02 fold enrichment (6-mer frequency, TF over GST control). For the same sequence, the binding signal [16] was 1.19 fold enrichment (6-mer frequency, TF over GST control), the binding signal [17] was 1.24 fold enrichment (6-mer frequency, TF over GST control) and the binding signal [18] was 1.36 fold enrichment (6-mer frequency, TF over GST control). The binding signal [19] was 1.28 fold enrichment (6-mer frequency, TF over GST control).
